Data: PubChem BioAssay (EPA / NIEHS)
Values joined by “and” are separate entries in the source; they are usually repeats but may differ in a detail not shown here. Equal entries are not always repeated. Results filed as inconclusive are left out. Some compounds were tested as several samples or in several runs, with calls that do not always agree. Active and inactive are the calls of the source. Rule for the calls: active = hit-call score of the fitted dose curve at least 0.9, where 1 is the maximum; inconclusive = response in the unintended direction; inactive = score below 0.9.

Test system: zebrafish Estrogen Receptor (ER2b), gene 317733
Test: ATG_zfER2b_XSP2: Attagene TRANS-FACTORIAL Multi-Species (XSP2) HepG2 Assay for zebrafish Estrogen Receptor (ER2b) (AID 2283823);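 note: fitted upward as reporter gain over DMSO so potency reflects activation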
Description: ATG_XSP2_multi-species_TRANS is a cell-based, multiplexed assay created by modifying the existing Attagene TRANS-FACTORIAL system to include a panel of nuclear receptors from some or all the following species: human (Homo sapiens), mouse (Mus musculus), frog (Xenopus laevis), zebrafish (Danio rerio), chicken (Gallus gallus), and turtle (Chrysemys picta). The ECOTOX-FACTORIAL format uses HepG2, a human liver cell line, with measurements taken at 24 hours after chemical dosing in a 24-well plate. Xsp2 included 3 nM 6-alpha-fluorotestosterone and 1.5 nM norgestrel to stimulate the androgen receptor.ATG_zfER2b_XSP2 is one of 29 assay components measured or calculated from the ATG_XSP2_multi-species_TRANS assay. It is designed to make measurements of mRNA induction, a form of inducible reporter, as detected with fluorescence intensity signals by Reverse transcription polymerase chain reaction (RT-PCR) and Capillary electrophoresis technology.The assay endpoint ATG_zfER2b_XSP2 was analyzed in the positive analysis fitting direction relative to DMSO as the negative control and baseline of activity. Using a type of inducible reporter, measures of mRNA for gain-of-signal activity can be used to understand the reporter gene at the transcription factor-level as they relate to the gene ER. Furthermore, this assay endpoint can be referred to as a primary readout, because this assay has produced multiple assay endpoints where this one serves a reporter gene function. To generalize the intended target to other relatable targets, this assay endpoint is annotated to the nuclear receptor intended target family, where the subfamily is steroidal.
Human liver HepG2 cells are transiently transfected with multiple reporter transcription units (MRTUs) in 6-well plates using FuGene 6 reagent (Roche; 3 ml FuGene/1 mg DNA). The MRTU constructs are regulated by a cis-regulating element (promoter). […] A major difference between the CIS and TRANS system is that in CIS activities of endogenous TFs are measured, whereas the TRANS assay evaluates changes in activities of exogenous, chimeric NR-Gal4 proteins. […] At the end of 24 hour incubation, total RNA was isolated using TriZol reagent (Invitrogen). The isolated RNA is then reverse-transcribed using oligo(dT) primer and Mo-MLV reverse transcriptase (Invitrogen) with DNAse I (Ambion) treatment for 30 min. The one-tenth of the produced cDNA was amplified by PCR using Taq DNA polymerase (Invitrogen) and two reporter sequence-specific primers. The PCR products were fluorescently labeled by primer extension with 6-arboxyfluorescein (6-FAM) 5'-labeled reporter sequence-specific primer (2 min at 95 C, 20 s at 68 C and 10 min at 72 C) and these products were digested with 5U of HpaI (New England Biolabs) for 2h at 37 C. The fragments were purified using Qiaquick PCR columns (Qiagen), analyzed on an ABI 3130xL genetic analyzer (Applied Biosystems) with peak positions identified by using a set of X-rhodamine (ROX)-labeled MapMarker1000 molecular weight standards (BioVentures). The raw capillary electrophoresis data was processed using Attagraph software (Attagene).

Compound | AC50 | outcome
O=S(=O)(c1ccc(Cl)cc1)c1ccc(Cl)cc1 | 100 µM (active) and 27.1 µM (active) | 
COP(=O)(OC)O/C(=C\Cl)c1cc(Cl)c(Cl)cc1Cl | 45.5 µM (active) | 
C[C@]12CC[C@H](O)CC1=CC[C@@H]1[C@@H]2CC[C@]2(C)C(=O)CC[C@@H]12 | 2.89 µM (active) and 1.73 µM (active) | 
C[C@H]1CCCC(=O)CCC/C=C/c2cc(O)cc(O)c2C(=O)O1 | 27.1 nM (active) and 8.37 nM (active) | 
CC12CC1(C)C(=O)N(c1cc(Cl)cc(Cl)c1)C2=O (configuration not stated) | 29.8 µM (active) | inactive
CC1(C)CCC(Cc2ccc(Cl)cc2)C1(O)Cn1cncn1 (configuration not stated) | 27.5 µM (active) | 
Oc1ccc(-c2ccccc2)cc1 | 5.61 µM (active) and 3.05 µM (active) | 
C[C@]12CCC(=O)C[C@@H]1CC[C@@H]1[C@@H]2CC[C@]2(C)[C@@H](O)CC[C@@H]12 |  | inactive
Oc1c(I)cc(I)cc1I | 57.4 µM (active) | inactive
CC(C)C1CCC(Cc2ccc(Cl)cc2)C1(O)Cn1cncn1 (configuration not stated) | 14.6 µM (active) and 2.83 µM (active) | 
Clc1ccc(C2(Cn3cncn3)CC(Br)CO2)c(Cl)c1 (configuration not stated) | 51.4 µM (active) and 29.2 µM (active) | 
CC(C)(C)CC(C)(C)c1ccc(O)cc1 | 5.17 µM (active) | 
CC(C)(C)c1cc(O)ccc1O | 55.2 µM (active) | 
O=C1C2(Cl)C3(Cl)C4(Cl)C(Cl)(Cl)C5(Cl)C3(Cl)C1(Cl)C5(Cl)C24Cl (configuration not stated) | 4.05 µM (active) | 
CC(=O)C=C(C)C |  | inactive
